According to PubChem BioAssay (NCI):
Values joined by “and” are separate entries in the source; they are usually repeats but may differ in a detail not shown here. Equal entries are not always repeated. Compounds without any hit were thinned out: in the full panel of roughly 79,000, 15% have a hit. Where a structure was tested more than once in an assay, its records may differ in their call. Active and inactive are the calls of the source. Rule as the data show it: active = growth inhibition above about 70%; inactive = the rest.

Test: NCI Yeast Anticancer Drug Screen. Data for the sgs1 mgt1 strain (AID 161);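 also: 0% = growth of cultures given vehicle only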
Details: S. cerevisiae sgs1 mgt1 strain, at 50.0 µM, stronger effect = higher value
Procedure, shortened: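 Test agents were incubated with a DNA-repair-mutant yeast strain. Growth was then read and compared against vehicle-treated controls.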

SMILES	growth inhibition
COc1cccc2c1C(=O)c1c(O)c3c(c(O)c1C2=O)C[C@@](O)(C(C)=O)C[C@@H]3OC1CC(O)C(O)C(C)O1 (stereo partly drawn)	85.2% (active)
COc1cccc2c1C(=O)c1c(O)c3c(c(O)c1C2=O)C[C@@](O)(C(C)=O)C[C@@H]3OC1CC(N(C)C)C(O)C(C)O1 (stereo partly drawn)	90.8% (active)
C[N+]1(C)CCC(c2ccccc2)(c2ccccc2)C(=O)C1	6.2% (inactive) and 21.8% (inactive)
CC[C@@]1(OC(=O)C(N)CCCCN)C(=O)OCc2c1cc1n(c2=O)Cc2cc3ccccc3nc2-1 (stereo partly drawn)	77.1% (active)
CCN(CCO)CCNc1ccc(C)c2sc3ccccc3c(=O)c12	91.8% (active)
NC(=O)SCC(=O)NNc1ccccc1	87.8% (active)
CCN(CC)c1ccc(C(=C2C=CC(=[N+](CC)CC)C=C2)c2ccc(N(CC)CC)cc2)cc1	77.5% (active)
Nc1ncnc2c(C3OC(CO)C(O)C3O)scc12 (stereo not drawn)	39.4% (inactive)
Nc1ccc(Cn2ccc3c4c(N)nc(N)nc4ccc32)cc1	72.7% (active)
Cc1n(CC(C)C)c2c([n+]1C)C(=O)c1ccccc1C2=O	91% (active)
c1ccc(Cc2cc3ccccc3c3ccccc23)cc1	-6.6% (inactive)
Nc1nc(N)c2c(Cl)c(CNc3ccc(Cl)c(Cl)c3)ccc2n1	90.8% (active)
C=C1CC2(CC(c3ccccc3OC)OC(c3ccccc3OC)C2)OC1=O (stereo not drawn)	54.2% (inactive)
O=[N+]([O-])c1c(Cl)nc2ccccn12	31.1% (inactive)
C/C(=N\NC(=S)N1CCN(c2ccccn2)CC1)c1nccs1	90.8% (active)
Clc1nc(Cl)c(Cl)c(Cl)n1	8.65% (inactive)
COc1ccc(COc2ccc(C(=O)CCN3CCOCC3)cc2)cc1	97% (active)
O/N=C/c1cc(I)c(O)c(I)c1	98.8% (active)
COC1OC2COC(c3ccccc3)OC2C(O)C1OS(=O)(=O)c1ccc(C)cc1 (stereo not drawn)	74.6% (active) and 16.9% (inactive)

SMILES	growth inhibition
C=C1CC2(CC(c3ccccc3C)OC(c3ccccc3C)C2)OC1=O (stereo not drawn)	84.1% (active)
Cc1ccc2c(c1)C1(C)OC(C=CC1=O)O2 (stereo not drawn)	91% (active)
COc1cc(OC)c(OC)cc1/C=C\c1ccnc2ccccc12	88.4% (active)
Cc1n(Cc2ccccc2)c2c([n+]1C)C(=O)c1ccccc1C2=O	91.2% (active)
O=[N+]([O-])c1cc2c(cc1S(=O)(=O)O)C1C(C3C2C2(Cl)C(Cl)=C(Cl)C3(Cl)C2(Cl)Cl)C2(Cl)C(Cl)=C(Cl)C1(Cl)C2(Cl)Cl (stereo not drawn)	72.5% (active)
CCOC(=O)Nc1c(C)cc(C)c(Br)c1C	94.9% (active)
COc1cc2c(c(OC)c1OC)-c1ccc(SC)c(=O)cc1C(NC(=O)c1ccccc1)CC2 (stereo not drawn)	83.5% (active)
CCCCCCCCCCS(=O)CC(CO)NC(=O)/C=C/c1c(C)[nH]c(=O)[nH]c1=O (stereo not drawn)	88.7% (active)
C/C(N=NC(=S)N1CCCCCC1)=C1\C=CC=CN1O	68.4% (inactive)
Cc1cc(NCCCCCCCNc2cc(C)nc3cc([N+](=O)[O-])ccc23)c2ccc([N+](=O)[O-])cc2n1	72.2% (active)
CC1CC[P+](c2ccccc2)(c2ccccc2)c2c1ccc1ccccc21 (stereo not drawn)	91.2% (active)
O=C1C(Cl)=C(N2CCN(C3=C(Cl)C(=O)c4ccccc4C3=O)CC2)C(=O)c2ccccc21	88.7% (active)
CCN1CCC(O)(c2ccc(Oc3ccccc3)cc2)C(C(=O)c2ccc(Oc3ccccc3)cc2)C1 (stereo not drawn)	-21.9% (inactive)
Cc1ccc(NCCN(C)C)c2c(=O)c3cc(O)ccc3sc12	91.2% (active)
COc1ccc2nc(C)cc(NCCCCCCCCCNc3cc(C)nc4ccc(OC)cc34)c2c1	80.8% (active)
Cc1n(-c2ccccc2)c2c([n+]1Cc1ccc([N+](=O)[O-])cc1)C(=O)c1ccccc1C2=O	88.5% (active)
CC1(O)Cc2c(O)c3c(c(O)c2CC1O)C(=O)C=CC3=O (stereo not drawn)	26.5% (inactive)
c1ccc(C2=NC(c3ccccc3)=NS(S3=NC(c4ccccc4)=NC(c4ccccc4)=N3)=N2)cc1 (stereo not drawn)	82.7% (active)
CC[C@](O)(CC(=O)O[C@H]1C(=O)O[C@@H]2C[C@H]3C(C)=CC(=O)[C@@H](O)[C@]3(C)[C@H]3[C@@]4(O)OC[C@]32[C@@H]1[C@@H](C)[C@H]4O)C(C)C	88.9% (active)
